Pol iota inh = DNA polymerase iota (human) inhibition; Q9UNA4; Pol iota fluorescent replication assay, 10 min; Potency, µM (top dose mostly 115 µM), actives largely listed as inhibitors; actives 1% (n = 390,000)
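Pol iota at 10 nM preincubated 15 min with compounds at room temperature; reaction started with fluorescent substrate, 50 nM final. Fluorescence read kinetically at 0 and 10 min; buffer-only wells as negative control.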
Pol eta inh = DNA polymerase eta (human) inhibition | Q9Y253 | recombinant Pol eta, fluorescent DNA replication assay | Potency, µM (highest dose often 114 µM), most hits filed as inhibitors | actives 1.2% (n = 390,000)
Target sequence (Q9Y253 whole entry, looked up): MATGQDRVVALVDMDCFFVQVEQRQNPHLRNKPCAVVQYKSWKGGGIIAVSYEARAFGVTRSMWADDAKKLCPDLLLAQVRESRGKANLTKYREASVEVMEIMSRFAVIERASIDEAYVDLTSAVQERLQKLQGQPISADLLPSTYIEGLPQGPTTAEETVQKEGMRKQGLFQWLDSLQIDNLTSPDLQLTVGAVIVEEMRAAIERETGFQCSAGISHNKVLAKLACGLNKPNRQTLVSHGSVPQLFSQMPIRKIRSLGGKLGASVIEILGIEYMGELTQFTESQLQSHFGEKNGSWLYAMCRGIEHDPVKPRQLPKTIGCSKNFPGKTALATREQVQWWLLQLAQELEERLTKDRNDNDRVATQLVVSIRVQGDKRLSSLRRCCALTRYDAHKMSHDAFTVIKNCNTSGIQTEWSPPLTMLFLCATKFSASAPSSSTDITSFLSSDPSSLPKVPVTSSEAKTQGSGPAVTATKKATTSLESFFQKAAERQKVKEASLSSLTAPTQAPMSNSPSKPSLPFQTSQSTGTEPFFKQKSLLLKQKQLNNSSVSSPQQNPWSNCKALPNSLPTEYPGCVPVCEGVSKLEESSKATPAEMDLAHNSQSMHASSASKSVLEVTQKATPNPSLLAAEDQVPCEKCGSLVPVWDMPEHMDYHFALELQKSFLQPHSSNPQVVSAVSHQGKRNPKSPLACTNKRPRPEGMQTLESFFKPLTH
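Pol eta (10 nM) was preincubated with compounds for 15 min at room temperature, after which fluorescent replication substrate (50 nM final) was added to start the reaction. Fluorescence was read kinetically at 0 and 10 min.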
POLB inh = DNA polymerase beta (human) inhibition; Pol beta primer extension/strand displacement, fluorescence kinetic; AID 485314; actives 1.3% (n = 340,000); P06746; Potency, µM (top dose mostly 114 µM), actives largely listed as inhibitors
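Pol beta (10 nM) was preincubated with compound for 15 min at room temperature. The reaction was then started with 50 nM substrate and read immediately and after a further 10 min at room temperature.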
Pol kappa inh = blocks human DNA polymerase kappa activity; AID 588579; Potency, µM (series often up to 107 µM), hits mostly inhibitors; purified Pol kappa, fluorescent DNA synthesis assay, 10 min; actives 0.53% (n = 400,000)
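Inhibition of 10 nM Pol kappa is measured by a fluorescent read-out at 0 and 10 min following addition of 50 nM substrate (final), with a 15-min room-temperature compound preincubation.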
TDP1 inh = TDP1 (human) enzyme inhibition; Q9NUW8; recombinant TDP1, AlphaScreen DNA substrate cleavage; Potency, µM (titrated, usually from 130 µM), hits mostly inhibitors; actives 0.28% (n = 350,000); AID 485290; also: nearly all actives have a fitted effect of over 40% in size
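Signal: AlphaScreen proximity between streptavidin donor and anti-FITC acceptor beads on intact substrate. Reaction: Tdp1 1 nM, substrate 15 nM final, 5 min RT after 15 min compound preincubation.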
A number is an active result; [ ] = dose if it differs, or a comment. Most compounds without a hit are left out; they make up all but 2.4% or so of the library. Calls follow the shape of the dose curve; as a rule, active = well fitted curve in the direction sought with a large enough effect; inconclusive = small, poorly fitted or top-dose-only effect, or another doubt; inactive = no such curve, though single readings can be large; an effect the other way counts as inactive or inconclusive.

Screening COc1cc(N=c2ssnc2Cl)c(OC)cc1Cl returned Pol iota inh 20µM, Pol eta inh inactive, POLB inh inactive, Pol kappa inh inactive and TDP1 inh inactive.
For O=C(O)c1ccc(CN2C(=O)CSC2=S)cc1 the results were Pol iota inh inconclusive, Pol eta inh inactive, POLB inh inconclusive, Pol kappa inh 50µM and TDP1 inh inconclusive.
For CCc1cc2c(=O)c(-c3nc4ccccc4n3C)coc2c(CN2CCN(C)CC2)c1O the results were Pol iota inh inactive, Pol eta inh inactive, POLB inh inactive, Pol kappa inh inactive and TDP1 inh 50.1µM.
Screening Fc1ccc(-c2cc(C(F)(F)F)nc(NCc3ccccc3)n2)cc1 returned Pol iota inh inactive, Pol eta inh inactive, POLB inh inactive, Pol kappa inh inactive and TDP1 inh inactive.
`COc1ccc(-c2cc(=O)c3c(O)c(OC)c(O[C@@H]4OC(COC5OC(C)C(O)C(O)[C@@H]5O)C(O)C(O)C4O)cc3o2)cc1` (some centres undefined) gave Pol kappa inh inactive and TDP1 inh inactive.
`Cc1cc2c(cc1S(=O)(=O)N(CCN(C)C)Cc1ccccc1)OCC(=O)N2` gave Pol iota inh inactive, Pol eta inh inactive, POLB inh inactive, Pol kappa inh inactive and TDP1 inh inactive.
For O=S(=O)(c1ccc(Br)cc1)c1nc(-c2ccco2)oc1SCc1ccccc1Cl the results were Pol iota inh 79.4µM, Pol eta inh inactive, POLB inh inactive, Pol kappa inh inconclusive and TDP1 inh inactive.
For C=C(C(C)=O)C(O)/C=C/c1ccco1 (centres undefined) the results were TDP1 inh 11.2µM.
Screening Cc1ccc(Nc2ccc(N)cc2S(=O)(=O)O)cc1 returned Pol iota inh inconclusive, Pol eta inh 39.8µM, POLB inh inconclusive, Pol kappa inh inactive and TDP1 inh inactive.
Screening COc1cc2c(C#N)c(N3CCN(C)CC3)nc(N)c2c(N)n1 returned POLB inh inactive and TDP1 inh inactive.
CCOC(=O)c1c(N)sc(=S)c2c1CCC2 was read as Pol iota inh inconclusive, Pol eta inh inconclusive, POLB inh 8.9µM and Pol kappa inh inactive.
Screening COc1cn(CC(=O)Nc2c(C)cc(C)cc2C)c(CN2CCCCC2)cc1=O returned Pol iota inh inactive, Pol eta inh inactive, POLB inh inactive, Pol kappa inh inactive and TDP1 inh inactive.
CS(=O)(=O)c1ccc2nc(NC(=O)Nc3cccc(Cl)c3)sc2c1 was read as Pol iota inh inconclusive, Pol eta inh inactive, POLB inh 50µM, Pol kappa inh inactive and TDP1 inh inactive.
For CCc1ccccc1NC(=O)Cn1c(=O)n(CCCCCC(=O)NCc2ccc(C)cc2)c(=O)c2sccc21 the results were Pol iota inh inactive, POLB inh inactive, Pol kappa inh inactive and TDP1 inh inactive.
Screening c1coc(CNc2nc(-c3cccs3)nc3ccccc23)c1 returned TDP1 inh inactive.
Screening COc1ccccc1C(=O)Nc1ccnn1C1CCN(Cc2ccccc2OCCO)CC1 returned Pol iota inh inactive, Pol eta inh inactive, POLB inh inactive, Pol kappa inh inactive and TDP1 inh inactive.
`C=CCN1c2ccccc2[C@]23C[C@@H](C(=O)OC)N(S(=O)(=O)c4ccc(Br)cc4)C2=NC(C(=O)OC)=C(C(=O)OC)[C@H]13` gave TDP1 inh inactive[12.3 µM].
Screening Cc1ccc(Cl)cc1N1CCN(C(=O)c2cn(C)c3ccc(S(=O)(=O)N4CCC(C)CC4)cc3c2=O)CC1 returned Pol iota inh inactive, Pol eta inh inactive, POLB inh inactive, Pol kappa inh inactive and TDP1 inh inactive.
`Cc1nn(-c2ccccc2)c2sc(C(=O)Nc3cccc(Cl)c3)cc12` gave Pol iota inh inactive, Pol eta inh inactive, POLB inh inactive and Pol kappa inh inactive.
`CCc1ccc(N=C2NC(=O)CC(C(=O)Nc3ccc(OC)cc3)S2)cc1` (centres undefined) gave Pol iota inh inactive, Pol eta inh inconclusive, POLB inh 17.8µM and Pol kappa inh inactive.
`O=C1SC(SCc2ccccc2)=N/C1=C\c1ccc(C(=O)O)cc1` gave Pol iota inh inactive, Pol eta inh inactive, POLB inh inactive and Pol kappa inh inactive.
CCCC(=O)Nc1nc2c(s1)CC(C(C)(C)C)CC2 (centres undefined) was read as Pol iota inh inactive, Pol eta inh inactive, POLB inh inactive, Pol kappa inh inactive and TDP1 inh inactive.
For Cc1ccc2oc(NC3=NC4(CCCC4)C4=C(CCCC4=O)N3)nc2c1 the results were TDP1 inh inactive.
C=CCOc1c(Br)cc(/C=C2/C(=O)ON=C2C)cc1OC was read as Pol iota inh 89.1µM, Pol eta inh inactive, POLB inh inactive and Pol kappa inh inactive.
COc1ccc(OC)c(NC(=O)c2cc3cc4ccc(C)cc4nc3s2)c1 was read as Pol iota inh inactive, Pol eta inh inactive, POLB inh inactive, Pol kappa inh inactive and TDP1 inh inactive.
C/C(=N\Nc1nc(-c2cc(C)ccc2C)cs1)c1cc2ccccc2oc1=O was read as Pol iota inh inactive, Pol eta inh inactive, POLB inh 50.1µM, Pol kappa inh inactive and TDP1 inh inactive.
For CC(C)C[C@@H](CNCC(=O)[C@H](Cc1c[nH]c2ccccc12)NC(=O)c1[nH]cnc1C(=O)N[C@H](CN)CC(C)C)NC(=O)c1nc[nH]c1C(=O)N[C@@H](CC(=O)O)C(=O)O the results were Pol iota inh inconclusive, Pol eta inh 50µM and Pol kappa inh inconclusive.
`O=C1c2ccccc2-c2n[nH]c3cccc1c23` gave Pol iota inh inconclusive, Pol eta inh inconclusive, POLB inh 32µM, Pol kappa inh inconclusive and TDP1 inh inactive.
Cc1ccc(C2C(C#N)=C(N)Oc3n[nH]c(-c4cccnc4)c32)o1 (centres undefined) was read as Pol iota inh 28µM, Pol eta inh inactive, POLB inh inactive, Pol kappa inh inactive and TDP1 inh inactive.
Screening C=CCn1c(COc2cccc(C)c2)nnc1SCC(=O)NC(=O)NCc1ccco1 returned Pol iota inh 71µM, Pol eta inh inconclusive, POLB inh 20µM and Pol kappa inh inconclusive.
Screening COc1ccc(OCC(=O)Nc2ccccc2Cl)cc1 returned Pol iota inh inactive, Pol eta inh inactive, POLB inh 17.8µM, Pol kappa inh inactive and TDP1 inh inactive.
`Cc1[nH]c2ccccc2c1/C=N/Nc1nncn1N` gave Pol iota inh 5.01µM, Pol eta inh inactive, POLB inh inconclusive, Pol kappa inh inactive and TDP1 inh inactive.
For COc1cc(OC)c(NC2=CC(=O)C(=O)c3ccccc32)cc1Cl the results were Pol iota inh inactive, Pol eta inh inconclusive, POLB inh inactive and Pol kappa inh inactive.
For COc1ccc(C(=O)N2CCN(c3nc4c(C)c(Cl)ccc4s3)CC2)c(OC)c1 the results were Pol iota inh inactive, Pol eta inh inactive, POLB inh inactive, Pol kappa inh inactive and TDP1 inh inactive.
For CC(C)N(C(=O)Nc1ccc2nsnc2c1)C(C)C the results were Pol iota inh 1µM, Pol eta inh 8.91µM, POLB inh 10µM, Pol kappa inh 50.1µM and TDP1 inh inactive.

Assay outcomes deposited in PubChem by National Center for Advancing Translational Sciences (NCATS).
